# Experimental data taken from PubChem BioAssay (NCI).
# This is part of a sample that, as a whole, favours compounds with a hit. Of some 79,000 tested, about 15% had one in any assay. Values without a mark were called inactive. Activity calls are given as the source filed them. No stated cut-off is given here; in the data, active means growth inhibition above about 70%; inactive means the rest.
# What was measured:
# [1] = NCI Yeast Anticancer Drug Screen. Data for the rad50 strain (AID 155);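 further: 0% = growth of vehicle-only cultures of the same strain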; details: S. cerevisiae rad50 strain growth inhibition, active compounds read high
# Procedure, shortened: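 Yeast carrying a defined DNA repair defect were exposed to test compounds, and growth was compared with vehicle-treated controls to give percent inhibition.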
# [2] = NCI Yeast Anticancer Drug Screen. Data for the mec2-1 strain (AID 157); details: S. cerevisiae mec2-1 strain, active compounds read high
# Procedure, shortened: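 Using mec2-1 yeast: add compound, measure growth, express inhibition versus vehicle-treated cultures.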
# [3] = NCI Yeast Anticancer Drug Screen. Data for the sgs1 mgt1 strain (AID 161);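 further: 0% = growth of cultures given vehicle only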; details: S. cerevisiae sgs1 mgt1 strain, active compounds read high
# Procedure, shortened: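 Yeast cells carrying a defined DNA-repair defect were exposed to test compounds. Growth inhibition was measured relative to vehicle-treated controls.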
# [4] = NCI Yeast Anticancer Drug Screen. Data for the cln2 rad14 strain (AID 165);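 further: 0% = growth equal to vehicle treated cultures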; details: S. cerevisiae cln2 rad14 strain, active compounds read high
# Procedure, shortened: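 Yeast strain cln2 rad14, bearing defects in cell cycle control and DNA repair, serves as the test system; values reflect growth inhibition compared with vehicle.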
# [5] = NCI Yeast Anticancer Drug Screen. Data for the bub3 strain (AID 167); details: S. cerevisiae bub3 mutant strain, active compounds read high
# Procedure, shortened: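 Compounds were applied to a genetically altered yeast strain carrying a cell-cycle control defect. Growth inhibition was scored against vehicle-treated controls.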
# [6] = NCI Yeast Anticancer Drug Screen. Data for the mlh1 rad18 strain (AID 175); details: S. cerevisiae mlh1 rad18 strain growth inhibition, active compounds read high
# Procedure, shortened: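 Steps: expose repair-defective yeast to compound; measure growth; express inhibition against vehicle-treated controls.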
# [7] = at 5.0 µM (retest, dose inferred, filed as 0.5)
# [8] = at 50.0 µM (retest, dose inferred, filed as 5.0)
Structure (SMILES),"growth inhibition [1, 7]","growth inhibition [1, 8]",growth inhibition ([1]; at 50.0 µM),"growth inhibition [2, 7]","growth inhibition [2, 8]",growth inhibition ([2]; at 50.0 µM),"growth inhibition [3, 7]","growth inhibition [3, 8]",growth inhibition ([3]; at 50.0 µM),"growth inhibition [4, 7]","growth inhibition [4, 8]",growth inhibition ([4]; at 50.0 µM),"growth inhibition [5, 7]","growth inhibition [5, 8]",growth inhibition ([5]; at 50.0 µM),"growth inhibition [6, 7]","growth inhibition [6, 8]",growth inhibition ([6]; at 50.0 µM)
Clc1ccccc1NN(Cc1ccccn1)c1ccccc1Cl,16%,54%,76.5% (active),-6%,32%,58.7%,8%,69%,58.9%,-14%,50%,57%,28%,77% (active),88.4% (active),3%,59%,71.2% (active)
COc1ccc2ccc(OC)c(C=O)c2c1,-158%,-119%,97.5% (active),-50%,-111%,10.2%,-65%,-60%,-1%,-63%,-58%,-28.2%,-67%,-74%,-25.6%,-144%,-107%,63.5%
CN(C)CCC[Si]1(C)c2ccccc2CCc2ccccc21,-6%,16%,82.8% (active),-5%,15%,40%,-5%,17%,57.4%,-2%,-5%,19.9%,-8%,6%,71.3% (active),-3%,26%,78.8% (active)
CC1=C(C(=O)Nc2ccccc2C)C(c2ccccc2F)C(C(=O)Nc2ccccc2C)=C(C)N1,1%,6%,29.6%,3%,8%,41.9%,-2%,6%,6.6%,-2%,-6%,-23.1%,1%,2%,20.2%,1%,8%,47.7%
O=C(O)c1ccccc1-c1c2cc([N+](=O)[O-])c(=O)c(Br)c-2oc2c(Br)c(O)c([N+](=O)[O-])cc12,27%,91% (active),77.5% (active),29%,93% (active),82.1% (active),25%,66%,62%,34%,66%,88.5% (active),32%,75% (active),66.5%,42%,96% (active),72.1% (active)
CC(COC(=O)C(c1ccccc1)C1C=CCCC1)CN1CCCC1 (configuration not stated),-1%,60%,70.4% (active),18%,51%,46.8%,21%,61%,72.8% (active),4%,34%,86.5% (active),0%,36%,74.5% (active),35%,74% (active),90.3% (active)
O=S1(=O)CC2C1C1(Cl)OC2(Cl)c2ccccc21 (configuration not stated),2%,13%,75.2% (active),16%,9%,-9.25%,2%,6%,31.1%,-45%,17%,-1.65%,-3%,-9%,21.4%,1%,1%,27.6%
Cc1cc(C(=O)O)c(C)cc1SSc1cc(C)c(C(=O)O)cc1C,-12%,72% (active),51.4%,11%,74% (active),9.25%,4%,76% (active),54.7%,-5%,70% (active),3.7%,-13%,63%,41.4%,-3%,81% (active),69.2%
COc1cccc(C2c3cc4c(cc3OC(N3CCCC3)C2c2ccccc2)OCO4)c1O (configuration not stated),24%,98% (active),8.35%,19%,99% (active),13%,-2%,95% (active),29.4%,-7%,96% (active),13.2%,6%,95% (active),26.4%,18%,98% (active),32.2%
CC1=CC(O)(c2ccc(-c3ccccc3Cl)cc2)OC1=O (configuration not stated),-8%,90% (active),90.2% (active),0%,96% (active),94.8% (active),-1%,88% (active),92.1% (active),-19%,87% (active),90.9% (active),-11%,95% (active),89.3% (active),-9%,94% (active),96.3% (active)
CC(=O)c1cccc(NC2C(N)C(NC(=O)N(C)C)(C(C)O)C(C)(O)C2(O)COC(=O)c2c(C)cccc2O)c1 (configuration not stated),42%,96% (active),93% (active),17%,98% (active),94.5% (active),44%,97% (active),94.6% (active),21%,96% (active),92% (active),36%,98% (active),93.8% (active),47%,97% (active),93.2% (active)
Oc1c(Cl)ccc2cccnc12,97% (active),98% (active),92% (active),98% (active),99% (active),93.8% (active),91% (active),80% (active),94.1% (active),98% (active),97% (active),92.5% (active),99% (active),99% (active),92.8% (active),95% (active),98% (active),91.7% (active)
OC1(c2ccccc2)CCC2CCCCC2C1 (configuration not stated),3%,32%,94.4% (active),-4%,52%,96.5% (active),2%,69%,90.5% (active),-10%,8%,89.5% (active),4%,49%,88.5% (active),-14%,63%,81.2% (active)
CCCCCCCCC[n+]1cccc(C(=O)c2ccccc2)c1,-1%,53%,51.6%,4%,56%,24.8%,-165%,77% (active),72.7% (active),-4%,42%,3.95%,0%,70% (active),82.5% (active),36%,78% (active),72.7% (active)
O=C1/C(=C/c2ccccc2[N+](=O)[O-])COc2ccccc21,37%,94% (active),-4%,28%,96% (active),12.7%,21%,92% (active),13.2%,28%,94% (active),8.75%,34%,98% (active),15.1%,23%,98% (active),8.65%
O=C(Oc1ccc(/C=C/[n+]2ccccc2)c(OC(=O)c2ccccc2)c1)c1ccccc1,-4%,93% (active),49.6%,14%,97% (active),18.7%,-11%,95% (active),70.2% (active),-8%,91% (active),5.7%,1%,83% (active),-1.45%,7%,98% (active),48.7%
CN(C)CCCCN1c2ccccc2Sc2ccc(C(=O)c3ccccc3)cc21,0%,65%,99.8% (active),-2%,81% (active),99.8% (active),3%,79% (active),99.8% (active),2%,70% (active),99.3% (active),4%,77% (active),99.7% (active),0%,82% (active),99.6% (active)
CCCCCCCCCCCC(=O)OCC(C)C,5%,-19%,0.95%,-7%,20%,-13%,0%,4%,7.55%,20%,-11%,-3.95%,0%,-18%,-2.1%,-16%,-8%,15.5%
O=C1C(=O)C(Cl)=C(Cl)C(Cl)=C1Cl,-3%,97% (active),99.3% (active),7%,99% (active),99.7% (active),1%,95% (active),99.5% (active),-12%,98% (active),98.5% (active),-25%,97% (active),99.3% (active),-7%,98% (active),99.1% (active)
